Measurements: PubChem BioAssay (NCATS)
Records with an inconclusive call do not appear. Activity calls are given as the source filed them. Unless noted, calls come from the whole dose curve; as a rule, active = well fitted curve in either direction with a large enough effect (not every such curve was filed as active); inconclusive = small, poorly fitted or top-dose-only effect, or another doubt; inactive = flat fitted curve, though single readings scatter.

Tests used:
[1] = biological target: Lysosomal acid glucosylceramidase (Homo sapiens) (UniProt P04062); test: Glucocerebrosidase-p2 (AID 348; in the data active = potency below about 10 µM; note: potency is the fitted concentration of half-maximal effect); details: purified GBA, blue fluorogenic substrate, 40 min
Sequence of Lysosomal acid glucosylceramidase (Homo sapiens) (P04062 whole entry, looked up): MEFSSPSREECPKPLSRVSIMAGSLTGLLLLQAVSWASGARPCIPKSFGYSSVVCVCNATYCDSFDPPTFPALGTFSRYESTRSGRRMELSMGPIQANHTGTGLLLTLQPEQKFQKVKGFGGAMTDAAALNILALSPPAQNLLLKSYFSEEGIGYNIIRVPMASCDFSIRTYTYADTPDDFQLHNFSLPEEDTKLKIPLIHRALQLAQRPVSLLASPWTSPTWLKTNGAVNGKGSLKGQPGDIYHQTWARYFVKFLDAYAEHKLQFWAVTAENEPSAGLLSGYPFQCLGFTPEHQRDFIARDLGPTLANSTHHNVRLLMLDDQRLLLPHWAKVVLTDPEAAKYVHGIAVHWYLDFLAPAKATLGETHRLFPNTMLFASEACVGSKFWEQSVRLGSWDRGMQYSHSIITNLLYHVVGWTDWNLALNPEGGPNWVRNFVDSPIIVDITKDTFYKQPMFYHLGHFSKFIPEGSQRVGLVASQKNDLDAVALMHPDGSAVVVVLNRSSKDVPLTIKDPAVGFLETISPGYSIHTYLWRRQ
In short: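 Compounds titrated from 0.6 nM upwards against 0.2 nM enzyme in pH 5.9 citric acid/KH2PO4, taurocholate, tween-20; blue fluorogenic substrate 80 uM, 40 min room temperature, stopped and read Ex 365/Em 440 for AC50.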

[2] = AP1 Signaling Pathway (AID 357); details: ME-180 AP-1-bla reporter, EGF-induced, beta-lactamase ratio, 5 h; at 7.69 µM (top of the series) unless noted;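 note: ME-180 reporter cells stimulated with EGF at its EC50 level; % is set by controls: 0 for no effect and ±100 for the full control effect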
In short: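 Cells are seeded overnight, exposed to compound titrations and an EC50 level of EGF for 5 hours at 37 °C, then loaded with CCF4 dye for 2.5 hours. Beta-lactamase activity under the AP-1 element is read as a blue/green ratio.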

[3] = biological target: Cytochrome P450 1A2 (Homo sapiens) (UniProt P05177); test: p450-cyp1a2 (AID 410; calls by dose curve; note: potency is the fitted concentration of half-maximal effect;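 for activity change, negative = inhibition: -100% = full effect of reference inhibitor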); details: recombinant CYP1A2, luciferin-ME demethylation, luminescence; series mostly up to 11.4 µM
Sequence of Cytochrome P450 1A2 (Homo sapiens) (P05177 whole entry, looked up): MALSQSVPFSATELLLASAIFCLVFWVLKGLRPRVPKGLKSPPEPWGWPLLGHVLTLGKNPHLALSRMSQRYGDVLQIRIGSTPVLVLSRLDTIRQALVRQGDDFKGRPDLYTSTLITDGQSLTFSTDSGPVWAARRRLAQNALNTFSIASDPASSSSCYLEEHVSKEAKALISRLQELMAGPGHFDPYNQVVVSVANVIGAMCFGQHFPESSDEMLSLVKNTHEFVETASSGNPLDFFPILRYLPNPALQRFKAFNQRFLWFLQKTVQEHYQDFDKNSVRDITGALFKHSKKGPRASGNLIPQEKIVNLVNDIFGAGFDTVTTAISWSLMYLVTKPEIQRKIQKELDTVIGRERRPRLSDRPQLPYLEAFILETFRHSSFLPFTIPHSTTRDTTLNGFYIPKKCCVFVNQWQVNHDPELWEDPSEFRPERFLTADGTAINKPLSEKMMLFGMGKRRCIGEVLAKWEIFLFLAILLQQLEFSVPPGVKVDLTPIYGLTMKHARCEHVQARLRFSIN
In short: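 20nM CYP1A2 with 100uM Luciferin-ME (at Km) in 100mM KPO4; compound preincubated 10 min, NADPH regeneration added, 60 min at room temperature. Luciferin quantified by luminescence after detection reagent; normalized to 57 uM furafylline.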

[4] = NFAT Signaling Pathway (AID 444); details: Jurkat NFAT-bla M1, carbachol, beta-lactamase ratio, 5 h; at 7.69 µM (top of the series) unless noted;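 note: carbachol stimulus at about its EC50 of 1 µM final; % is set by controls: 0 for no effect and ±100 for the full control effect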
In short: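 Read-out: CCF4 FRET ratio (460 nm/530 nm) after 1 h RT dye loading, used for %activity and AC50 from titration series. Cells: Jurkat NFAT-β-lactamase/M1 line, treated with compound plus 1 uM carbachol for 5 h, 37 °C.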

[5] = Stat Signaling Pathway (AID 446); details: ME-180 SIE beta-lactamase reporter, IL-6 stimulated, 5 h; at 7.69 µM (top of the series) unless noted;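 note: ME-180 cervical cancer cells given 40 pM IL-6 alongside compound; SIE-controlled beta-lactamase reporter measured as 460/530 nm FRET emission ratio; % is set by controls: 0 for no effect and ±100 for the full control effect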
In short: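 Screening format detects activators and inhibitors alike: ME-180 SIE-bla cells stimulated at 40 pM IL-6 for 5 hrs with compound, then dual-emission beta-lactamase read at 405 nm excitation.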

[6] = biological target: Glucocorticoid receptor (Homo sapiens) (UniProt P04150); test: GR-GFP Redistribution (AID 450;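 active = compounds whose dose series gives a full or clear partial fitted curve of increased nuclear translocation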; note: potency is the fitted concentration of half-maximal effect); details: U2OS GR-GFP nuclear translocation, laser cytometry, 2 h
Sequence of Glucocorticoid receptor (Homo sapiens) (P04150 whole entry, looked up, the tested form may be a part): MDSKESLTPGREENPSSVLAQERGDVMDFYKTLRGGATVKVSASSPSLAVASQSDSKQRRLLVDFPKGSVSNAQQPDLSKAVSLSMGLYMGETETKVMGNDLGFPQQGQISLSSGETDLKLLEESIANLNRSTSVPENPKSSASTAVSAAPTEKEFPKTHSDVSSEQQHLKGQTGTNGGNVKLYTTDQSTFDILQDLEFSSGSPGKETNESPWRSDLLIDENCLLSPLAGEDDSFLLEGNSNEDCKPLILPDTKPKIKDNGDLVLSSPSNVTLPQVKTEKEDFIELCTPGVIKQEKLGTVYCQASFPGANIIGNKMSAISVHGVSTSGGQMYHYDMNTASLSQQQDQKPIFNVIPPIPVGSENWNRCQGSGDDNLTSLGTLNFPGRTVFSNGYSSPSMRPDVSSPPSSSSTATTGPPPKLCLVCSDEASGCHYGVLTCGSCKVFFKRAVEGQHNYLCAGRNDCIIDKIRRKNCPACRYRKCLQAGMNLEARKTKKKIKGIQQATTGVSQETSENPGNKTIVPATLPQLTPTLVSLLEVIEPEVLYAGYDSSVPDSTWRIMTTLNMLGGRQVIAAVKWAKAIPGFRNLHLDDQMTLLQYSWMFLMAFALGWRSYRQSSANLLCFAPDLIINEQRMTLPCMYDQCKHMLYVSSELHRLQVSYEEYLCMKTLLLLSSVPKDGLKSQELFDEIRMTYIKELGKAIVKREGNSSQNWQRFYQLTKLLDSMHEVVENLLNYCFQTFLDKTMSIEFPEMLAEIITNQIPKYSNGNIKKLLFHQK

[7] = biological target: Glucocorticoid receptor (Homo sapiens) (UniProt P04150); test: GR-EFC Redistribution (AID 451; calls by dose curve; note: potency is the fitted concentration of half-maximal effect); details: CHO-K1 GR-EFC translocation, beta-gal luminescence, 2 h
In short: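 Translocation of GR-ED fusion to nuclear EA restores b-gal, read by luminescence after 1 h room-temperature detection. Engineered CHO-K1 biosensor cells, 1,000/well, exposed 2 h at 37 C to titrations up to 46 uM final.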

[8] = biological target: Mitogen-activated protein kinase 10 (Mus musculus) (UniProt Q61831); test: JNK3 AlphaScreen Assay (AID 530); details: JNK3 lysate, c-Jun phosphorylation; series mostly up to 11.4 µM;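 note: kinase came from lysate of stimulated human HepG2 cells; signal reports phosphorylation of biotinylated GST-cJun 1-79 at Ser73 with 10 µM ATP; % is set by controls: 0 for no effect and ±100 for the full control effect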
In short: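 Compound titrations were preincubated 15 minutes at room temperature with substrate, antibody and pre-activated JNK3-containing HepG2 lysate. Reactions were started with 10 uM ATP and stopped with EDTA-containing bead buffer for AlphaScreen detection.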

[9] = biological target: 3',5'-cyclic-AMP phosphodiesterase 4B (Homo sapiens) (UniProt Q07343); test: qHTS Assay for Inhibitors of PDE-IV (AID 607; active = well fitted activation curve with a large enough effect in the main read-out, with a control signal flat, not every such curve was filed as active; note: % of control where 0% means no effect); details: HEK293 ACTOne CNG channel cells, membrane potential fluorescence; series mostly up to 22.9 µM
Sequence of 3',5'-cyclic-AMP phosphodiesterase 4B (Homo sapiens) (Q07343 whole entry, looked up): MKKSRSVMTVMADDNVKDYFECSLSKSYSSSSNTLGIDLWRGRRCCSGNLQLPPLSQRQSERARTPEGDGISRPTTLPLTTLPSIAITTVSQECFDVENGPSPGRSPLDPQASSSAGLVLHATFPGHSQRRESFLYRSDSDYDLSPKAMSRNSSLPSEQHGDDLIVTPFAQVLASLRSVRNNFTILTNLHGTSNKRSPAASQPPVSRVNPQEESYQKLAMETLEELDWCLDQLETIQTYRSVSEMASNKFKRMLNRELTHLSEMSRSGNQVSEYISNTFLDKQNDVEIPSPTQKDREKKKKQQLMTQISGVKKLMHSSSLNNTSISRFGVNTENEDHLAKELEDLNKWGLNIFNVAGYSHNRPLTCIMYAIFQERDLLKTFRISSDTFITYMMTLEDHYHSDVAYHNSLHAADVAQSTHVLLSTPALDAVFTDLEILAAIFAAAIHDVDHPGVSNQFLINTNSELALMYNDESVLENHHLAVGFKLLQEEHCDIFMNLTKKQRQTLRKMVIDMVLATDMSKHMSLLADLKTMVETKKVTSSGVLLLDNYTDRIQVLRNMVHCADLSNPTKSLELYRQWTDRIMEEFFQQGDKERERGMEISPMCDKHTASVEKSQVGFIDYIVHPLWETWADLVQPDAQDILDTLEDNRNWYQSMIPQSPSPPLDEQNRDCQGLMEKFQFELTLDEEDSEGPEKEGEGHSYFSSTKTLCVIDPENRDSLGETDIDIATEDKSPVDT
In short: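 The readout is membrane depolarisation from a cAMP-sensing CNG channel, detected with a potential dye at ex 535/em 590. Cells were HEK293-derived (endogenous PDE-IV) at 1000 cells/well, titrated up to 22.9 uM final.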

[10] = biological target: Cytochrome P450 3A4 (Homo sapiens) (UniProt P08684); test: qHTS Assay for Activators of Cytochrome P450 3A4 (AID 885; active = well fitted curve in the direction sought with a large enough effect; an effect the other way counts as inactive or inconclusive; note: nearly all actives have a fitted effect of over 65% in size); details: recombinant CYP3A4, Luciferin-PPXE luminescence, 60 min; series mostly up to 11.4 µM
Sequence of Cytochrome P450 3A4 (Homo sapiens) (P08684 whole entry, looked up): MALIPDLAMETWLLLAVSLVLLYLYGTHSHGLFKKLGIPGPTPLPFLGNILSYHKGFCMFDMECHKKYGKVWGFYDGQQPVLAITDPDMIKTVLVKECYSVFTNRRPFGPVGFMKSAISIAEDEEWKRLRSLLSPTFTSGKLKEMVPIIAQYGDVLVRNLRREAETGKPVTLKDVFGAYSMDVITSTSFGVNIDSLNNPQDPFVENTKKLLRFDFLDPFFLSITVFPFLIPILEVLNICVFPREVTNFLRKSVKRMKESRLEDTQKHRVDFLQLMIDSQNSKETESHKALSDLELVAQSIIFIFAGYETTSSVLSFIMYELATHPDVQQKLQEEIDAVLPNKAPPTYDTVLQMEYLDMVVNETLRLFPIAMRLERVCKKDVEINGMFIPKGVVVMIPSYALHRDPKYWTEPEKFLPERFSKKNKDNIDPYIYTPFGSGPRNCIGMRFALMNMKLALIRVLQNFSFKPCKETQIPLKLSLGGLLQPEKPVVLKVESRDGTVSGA
In short: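 Steps: enzyme/substrate mix dispensed; compound added, 10 min RT; NADPH regeneration solution added, 60 min RT; luciferin detection buffer stops reaction; 20 min later luminescence measured.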

[11] = biological target: Cytochrome P450 3A4 (Homo sapiens) (UniProt P08684); test: qHTS Assay for Inhibitors and Substrates of Cytochrome P450 3A4 (AID 884; active = well fitted curve in the direction sought with a large enough effect; an effect the other way counts as inactive or inconclusive; note: potency is the fitted concentration of half-maximal effect; nearly all actives have a fitted effect of over 50% in size); details: recombinant CYP3A4, Luciferin-PPXE luminescence; series mostly up to 57.1 µM
In short: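 20 nM human CYP3A4 with 25 uM Luciferin-PPXE (at KM) in 200 mM KPO4, preincubated 10 min with compound; NADPH regeneration started a 60 min RT reaction. Luciferin detected by luminescence, normalized to 57 uM ketoconazole as full inhibition.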

NC1=C(O)C(=O)[C@H](c2c[nH]c3ccc(OCc4ccccc4)cc23)O1
active: Potency [3] 3.98 µM
inactive: Potency [1] > 11.4 µM | activity change, negative = inhibition [2] -18.8% | activity change, negative = inhibition [4] 7.15% | activity, negative = inhibition [5] -6.03% | Potency [6] > 46 µM | Potency [7] > 9.22 µM | Potency [8] | Potency [9] | Potency [10]

COc1ccc2c(c1)Cc1cc(N=[N+]([O-])c3ccc4c(c3)Cc3cc(OC)ccc3-4)ccc1-2
active: Potency [3] 1.58 µM | Potency [11] 5.01 µM
inactive: Potency [1] > 11.4 µM | activity change, negative = inhibition [2] -9.92% | activity change, negative = inhibition [4] -17.3% | activity, negative = inhibition [5] -1.13% | Potency [6] > 46 µM | Potency [7] > 9.22 µM | Potency [8] | Potency [9] | Potency [10]

Cc1cc(C(=O)CSC(=S)SC(C)(C)C)ccc1Cl
inactive: Potency [1] > 11.4 µM | activity change, negative = inhibition [2] 7.67% | activity change, negative = inhibition [4] -16.2% | activity, negative = inhibition [5] -27.2% | Potency [6] > 46 µM | Potency [7] > 9.22 µM | Potency [8] | Potency [9] | Potency [10]
active: Potency [3] 1.58 µM

ON(CCc1ccccn1)Cc1ccccc1
active: Potency [3] 2.51 µM
inactive: Potency [1] > 11.4 µM | activity change, negative = inhibition [2] -1.79% | activity change, negative = inhibition [4] 10.2% | activity, negative = inhibition [5] -0.0119% | Potency [6] > 46 µM | Potency [7] > 9.22 µM | Potency [8] | Potency [9] | Potency [10]

CC(C)C[C@@H](N)C(=O)Nc1ccc2ccccc2c1
active: Potency [3] 1.58 µM
inactive: Potency [1] > 11.4 µM | activity change, negative = inhibition [2] 9.25% | activity change, negative = inhibition [4] 8.34% | activity, negative = inhibition [5] -2.09% | Potency [6] > 46 µM | Potency [7] > 9.22 µM | Potency [8] | Potency [9] | Potency [10]

C=C[C@]1(C)C[C@H](OC(=O)CO)[C@]2(C)C3C(=O)CC[C@]3(CC[C@H]2C)[C@H](C)[C@H]1O (stereo partly specified)
inactive: Potency [1] > 11.4 µM | activity change, negative = inhibition [2] -0.357% | activity change, negative = inhibition [3] -21% [at 2.29 µM] | activity change, negative = inhibition [4] -4.75% | activity, negative = inhibition [5] -4.08% | Potency [6] > 46 µM | Potency [7] > 9.22 µM | Potency [8] | Potency [9] | Potency [10]

CC(C)c1ccccc1S(=O)c1ccccc1C(C)(C)O (stereo unspecified)
inactive: Potency [1] > 11.4 µM | activity change, negative = inhibition [2] -11.8% | activity change, negative = inhibition [3] -10.7% [at 2.29 µM] | activity change, negative = inhibition [4] 20.3% | activity, negative = inhibition [5] 2.89% | Potency [6] > 46 µM | Potency [7] > 9.22 µM | Potency [8] | Potency [9] | Potency [10]
